The source made the active and inactive calls. How the source made its calls: active means hit-call score of the fitted dose curve at least 0.9, where 1 is the maximum; inactive means score below 0.9.

Read-out in this assay: Bcl-2 (BAD) gene, BAD (gene 572)
Nature of the assay: LTEA_HepaRG_BAD: Life Technologies and Expression Analysis (LTEA) Assay for Bcl-2 (BAD) gene using HepaRG (AID 2283469). The note with it: mRNA level, 48 h; actives raise or lower the signal. The procedure:
LTEA_HepaRG is a cell based, multiplexed-readout assay that uses HepaRG, a human liver cell line, with measurements taken at 48 hours after chemical dosing on a 96-well plate.LTEA_HepaRG_BAD is one of 102 assay component(s) measured in the LTEA HepaRG cell culture assay. It is a marker of Cell proliferation, survival, death.Data from the assay component LTEA_HepaRG_BAD was analyzed into 1 endpoint. This assay endpoint, LTEA_HepaRG_BAD, was analyzed with bidirectional fitting relative to DMSO as the negative control and baseline of activity. Using a type of inducible reporter, measures of mRNA induction for gain or loss-of-signal activity can be used to understand regulation of transcription factor activity. To generalize the intended target to other relatable targets, this assay endpoint is annotated to the cell cycle intended target family, where the subfamily is Cell proliferation, survival, death.
A total of 1060 chemcials from the ToxCast library were tested in eight-point concentration-response experiments. Cell culture and cytotoxicity assays were conducted at Thermo Fisher Scientific's Custom Services facility (Madison, WI). A single lot of human HepaRG cells (Thermo Fisher Scientific, Frederick, MD) was used for the cell culture experiments. 96-well format collagen type I coated plates of human HepaRG cells were prepared using established methods. Briefly, cryopreserved HepaRG cells were thawed, plated at a density of approximately 100,000 cells/well in HepaRG Thaw, Plate, and General Purpose media (HPRG770, Thermo Fisher Scientific), and incubated for 48 hours. 0.5% DMSO was selected as vehicle control to balance the requisite need of DMSO in HepaRG cultures to maintain differentiation (for example, baseline metabolism, proportions of hepatocytes vs. cholangiocytes), while enabling further hepatic receptor pathway activation (for example, PXR and CAR) in response to chemical exposure. 48 hours after plating, the culture medium was replaced with HepaRG Serum-Free Incudtion Media. Cells were exposed to each test chemical in duplicate and maintained in CO2 incubators for another 48 hours. Chemical plates were thawed to room temperature and 200x concentrations of treatment groups were prepared. 8-point conentration-reponse curves were made with the highest exposure at 100 uM, followed by half-log dilutions, all in 0.5% DMSO. Each test plate contained variouse controls, induction positive controls (1mM phenobarbital), cytotoxicity positive controls ([…] aflatoxin B1), vehicle controls (0.5% DMSO), and total lysis controls (0.5% DMSO). Cell morphology images were taken using an Essen IncuCyte FLR automated microscope, with six 96-well plates imaged in about 24 minutes. Images were captured and exported and JPEG files. Spent culture media was transfered to black-well plates for the LDH assay, and remaining media was sorted at -80 C for later use. Cells were treated with RLT buffer and frozen until shipped for gene expression analysis. Total RNA was isolated from the cell suspension in 75 uL of Buffer RLT (Qiagen, Germantown, MD 20874) by Quintiles/Expression Analysis (Durham, NC) using a custom isolation procedure. Total RNA from each plate well was transferred to a preamplification plate. Fluidigm's 96.96 Dynamic ArrayTM (Fluidigm, Amsterdam, the Netherlands) technology was used for gene expression analyses by quantitative reverse transcription polymerase chain reaction (qRT-PCR, performed by Quintiles/Expression Analysis, Durham, NC)89. Standard TaqManTM Assays (Applied Biosystems/ThermoFisher Scientific, Foster City, CA) were used to assess the expression of 93 genes selected based on their selectivity and sensitivity to important hepatic receptors known to be modulated by environmental chemicals; importance in human hepatocyte functionality; and hepatotoxicity. […]
In the case of `C/C=C/c1ccc(OC)cc1`, the compound was classed as inactive. Under `Nc1nc(=S)c2[nH]cnc2[nH]1` stands “inactive”; under `CCCCOC(=O)CCCCC(=O)OCCCC`, “inactive”. Under `CC(=O)S[C@H](C(=O)N[C@H]1Cc2ccccc2[C@H]2CCC[C@@H](C(=O)O)N2C1=O)C(C)C` stands “inactive”; under `NCCOCCOCCN`, “inactive”. Under `Oc1ccc(O)cc1` stands “inactive”; under `O=C1O[C@H]([C@H](O)CO)C(O)=C1O`, “inactive”; under `CCCC[C@H]1CN(CC2CCOCC2)C(=O)OC12CCN(C1(C)CCN(C(=O)c3c(C)ncnc3C)CC1)CC2`, “inactive”. On to `N[C@@H](Cc1c[nH]c2ccccc12)C(=O)O`, for which the result was inactive. Under `CCC(C)N(C)C(=O)c1cc2ccccc2c(-c2ccccc2Cl)n1` (stereo not given) stands “inactive”; under `CC(=O)OC1CC(C)OC(C)O1` (stereo not given), “inactive”.

Regarding `CCCCc1nc2cccnc2n1Cc1ccc(-c2ccccc2-c2nnn[nH]2)cc1`, the call was inactive. As to `CCN(CC)CCOc1ccc(C(=C(Cl)c2ccccc2)c2ccccc2)cc1`, the call was inactive.

For the compound `CC(C)c1cccc(C(C)C)c1NC(=O)NS(=O)(=O)c1cc(C(C)(C)O)co1`, the compound was classed as inactive. Regarding `Cc1cn([C@H]2C=C[C@@H](CO)O2)c(=O)[nH]c1=O`, the compound was called inactive. Under `CC(=O)OCC(COC(C)=O)OC(C)=O` stands “inactive”; under `CC(=O)O`, “inactive”.

For `CCCCCCCCCC[N+](C)(C)[O-]`, the compound was classed as inactive. Consider `Cc1c(C)c2c(c(C)c1O)CCC(C)(COc1ccc(CC3SC(=O)NC3=O)cc1)O2` (stereo not given), for which the compound was classed as inactive. Regarding `O=NO`, the call was inactive. As for `C=CCc1ccc(OC)c(OC)c1`, the outcome was inactive. Turning to `CCCCC(CC)CO` (stereo not given), the outcome was inactive.

Regarding `CCc1cc(C2=C(C(=O)O)N(c3ccccc3C(F)(F)F)S(=O)(=O)c3ccccc32)cc2c1OCO2`, the compound was classed as inactive.

Regarding `CC(N)=O`, the outcome was inactive. On to `COC(=O)CCCC(=O)OC`, for which the outcome was inactive. Take `Cc1occc(=O)c1O`: the compound was classed as inactive. For the compound `CC(=O)CC(c1ccccc1)c1c(O)c2ccccc2oc1=O` (stereo not given), the outcome was inactive.

On to `CC(=O)O[C@]1(C(C)=O)CC[C@H]2[C@@H]3C=C(Cl)C4=CC(=O)[C@@H]5C[C@@H]5[C@]4(C)[C@H]3CC[C@@]21C`, for which the result was inactive.

Regarding `CSc1ccc(Oc2ccc(S(N)(=O)=O)cc2CN(C)C)cc1C`, the result was inactive. In the case of `C/C=C/C=C/C(=O)O` it was “inactive”; in that of `C#CC(O)C(CC)CCCC` (stereo not given), “inactive”; in that of `O=C(Oc1ccccc1)c1cccc(C(=O)Oc2ccccc2)c1`, “inactive”. Under `Oc1ccccc1O` stands “inactive”; under `COc1ccc(OC(F)(F)F)cc1CN[C@H]1CCCN[C@H]1c1ccccc1`, “inactive”; under `O=C(N[C@@H](c1ccccc1)[C@@H]1CCCCN1)c1cccc(C(F)(F)F)c1Cl`, “inactive”. In the case of `O=C(NS(=O)(=O)/C=C/c1cccs1)c1ccc(F)cc1Br` it was “inactive”; in that of `CN(C)C(=O)NC1(c2ccccc2)CCN(CC[C@@]2(c3ccc(F)c(F)c3)CN(C(=O)c3ccccc3)CCO2)CC1`, “inactive”; in that of `Cc1cc(SC2=C(O)C[C@@](CCc3ccc(N)cc3)(C(C)C)OC2=O)c(C(C)(C)C)cc1CO`, “inactive”. As to `Cc1ccc(-c2cc(C(F)(F)F)nn2-c2ccc(S(N)(=O)=O)cc2)cc1`, the compound was classed as inactive. Turning to `O=C(O)CC(O)(CC(=O)O)C(=O)O`, the result was inactive.

The values above are taken from PubChem BioAssay (EPA / NIEHS).
